Results reported in PubChem BioAssay AID2025 (NMMLSC, 2009).
Hit rate of the full screen: of about 330,000 compounds, about 980 (0.3%) were called active. This is one part of a sample in which actives are shown more often than they occur.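 The calls were made as follows: active = percent response vs DMSO below 50%; inconclusive = fewer than 70 events counted for the yeast strain; inactive = the rest.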

Experiment: RPL19A-GFP expression modulators in yeast, primary screen, cell-based, S. cerevisiae, multiplex flow cytometry, MLPCN (AID 2025);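 also: median channel GFP fluorescence of the barcoded RPL19A-GFP strain; ratio of sample median GFP to plate DMSO average so 100% = DMSO; lower means less RPL19A-GFP as with rapamycin TOR inhibition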
Conditions: S. cerevisiae RPL19A-GFP strain, 3 h, at 10 µM, active compounds read low
For `CCOC(=O)c1c(CN2CCOCC2)n(-c2ccccc2)c2ccc(O)cc12`, the percent response vs DMSO was 14.2% [may fluoresce violet] (active).
With `O=C(O)c1ccc(S(=O)(=O)N2CCOCC2)o1` the percent response vs DMSO was 47.2% [may fluoresce violet] (active).
In the case of `Cc1ccc(C23CC4CC(CC(C(=O)NCC(=O)O)(C4)C2)C3)cc1`, the percent response vs DMSO is reported as 30% [may fluoresce violet] (active).
In the case of `CCS(=O)(=O)Nc1ccc(C2=NN(C(C)=O)C(c3cccs3)C2)cc1` (stereo unspecified), the percent response vs DMSO is reported as 102% (inactive).
In the case of `COCCNC(=O)Nc1ccc2nc(-c3ccco3)c(-c3ccco3)nc2c1`, the percent response vs DMSO is reported as 23.4% [may fluoresce violet] (active).
With `CCCOc1ccc(-c2c(C(=O)N/N=C/c3ccco3)nnn2-c2nonc2N)cc1` the percent response vs DMSO was 99.2% (inactive).
With `O=C1CN(C(=O)COc2c(Cl)cccc2Cl)c2ccccc2N1` the percent response vs DMSO was 91.8% (inactive).
With `COc1cc(C(=O)NC2CCN(C)CC2)ccc1Nc1ncc2c(n1)N(C1CCC(O)CC1)CCC(=O)N2C` (stereo unspecified) the percent response vs DMSO was 90.7% (inactive).
In the case of `CC(=O)O[C@]1(C(C)=O)CC[C@H]2[C@@H]3C=C(C)C4=CC(=O)CC[C@]4(C)[C@H]3CC[C@@]21C`, the percent response vs DMSO is reported as 33% [may fluoresce violet] (active).
With `Cc1c(NC(=O)c2c([N+](=O)[O-])cnn2C)c(=O)n(-c2ccccc2)n1C` the percent response vs DMSO was 41.5% [may fluoresce violet] (active).
With `CCc1ccccc1S(=O)(=O)Cc1ccc(C(=O)NCCc2ccccc2)o1` the percent response vs DMSO was 96.8% (inactive).
In the case of `CCC(c1nnnn1Cc1ccccc1)N(Cc1cc2cc(OC)ccc2[nH]c1=O)CC1CCCO1` (stereo unspecified), the percent response vs DMSO is reported as 94.8% (inactive).
For `COc1ccc(CN2CCCC(N3CCc4ccccc4C3)C2)c(O)c1` (stereo unspecified), the percent response vs DMSO was 101% (inactive).
In the case of `O=C(CN1CCN(S(=O)(=O)c2ccc(Br)cc2)CC1)Nc1ccccc1C(=O)c1ccccc1`, the percent response vs DMSO is reported as 100% (inactive).
With `Cc1cc(N2CCOCC2)nc2ccc(NC(=S)N3CCN(Cc4ccccc4)CC3)cc12` the percent response vs DMSO was 105% (inactive).
With `COc1ccc(-n2nnnc2SCc2nc(N)nc(N3CCOCC3)n2)cc1` the percent response vs DMSO was 48.8% [may fluoresce violet] (active).
In the case of `Cc1cc(NC(=O)CCC(=O)N(CC(=O)NC2CCCC2)c2ccc(F)cc2)no1`, the percent response vs DMSO is reported as 100% (inactive).
For `Cc1cccn2c(=O)c3cc(C#N)c(=NC(=O)c4cccnc4)n(CC4CCCO4)c3nc12` (stereo unspecified), the percent response vs DMSO was 97.3% (inactive).
In the case of `CCCN1CCN(C(=O)CCCNC(=O)c2ccc(Cl)cc2)CC1`, the percent response vs DMSO is reported as 98.3% (inactive).
For `CC(=O)C12CC(C)=C(C)CC1CC1C3CCC4=CC(=O)CCC4(C)C3CCC12C` (stereo unspecified), the percent response vs DMSO was 99.3% (inactive).
For `O=C(CCS(=O)(=O)c1cccc2nonc12)NCCc1ccccc1Cl`, the percent response vs DMSO was 104% (inactive).
For `O=C(NCc1ccncc1)C1CCN(C(=O)c2cccc(Cl)c2)CC1`, the percent response vs DMSO was 42.1% [may fluoresce violet] (active).
With `O=C(c1ccccc1)N1CCN(c2ccc([N+](=O)[O-])c(NCc3ccco3)c2)CC1` the percent response vs DMSO was 98.5% (inactive).
With `CC1CCN(C(=O)CN(c2ccc(Oc3ccccc3)cc2)S(C)(=O)=O)CC1` the percent response vs DMSO was 100% (inactive).
In the case of `O=C(Cn1ncc2c3ccccc3n(Cc3ccccc3)c2c1=O)NCc1ccccn1`, the percent response vs DMSO is reported as 93.6% (inactive).
For `O=C(c1ccncc1)c1ccc([N+](=O)[O-])cc1`, the percent response vs DMSO was 98.9% (inactive).
With `COc1ccc(-c2cn3cccnc3n2)cc1` the percent response vs DMSO was 98.9% (inactive).
With `CCCS(=O)(=O)Nc1ccc(-c2cn3c(n2)SCC3)cc1` the percent response vs DMSO was 40.4% [may fluoresce violet] (active).
For `O=C1CC(=O)Nc2cc(S(=O)(=O)N3CCN(c4cccc(C(F)(F)F)c4)CC3)ccc2N1`, the percent response vs DMSO was 97.6% (inactive).
In the case of `Cc1cc(NC(=O)COc2ccc([N+](=O)[O-])cc2)no1`, the percent response vs DMSO is reported as 105% (inactive).
In the case of `Nn1c(SCC(=O)Nc2nccs2)nncc1=O`, the percent response vs DMSO is reported as 95.5% (inactive).
With `O=C(O)CSc1nccc2ccccc12` the percent response vs DMSO was 102% (inactive).
In the case of `COc1ccc(Cn2c(C)c(C)c(C#N)c2NC(=O)Nc2ccc(F)cc2)cc1`, the percent response vs DMSO is reported as 97.2% (inactive).
In the case of `Cc1c(C)n2c(SCC(=O)NC3CCCC3)nnc2[nH]c1=O`, the percent response vs DMSO is reported as 88% (inactive).
In the case of `OCc1nc(CO)n(Cc2ccccc2)n1`, the percent response vs DMSO is reported as 34.3% [may fluoresce violet] (active).
In the case of `CCC(=O)N1c2ccc(S(=O)(=O)CCC(=O)N3CCN(c4ccccc4)CC3)cc2CC1C` (stereo unspecified), the percent response vs DMSO is reported as 105% (inactive).
With `Cc1ccc(OCC(=O)Nc2ccc(N3CCN(C(=O)c4ccco4)CC3)cc2)c(C)c1` the percent response vs DMSO was 41.5% [may fluoresce violet] (active).
With `O=C(CN1CCCC1)N1CCN(c2ccccc2)CC1` the percent response vs DMSO was 90.5% (inactive).
With `COc1ccc(CNC(=O)C2CCN(C(=O)c3ccccc3)CC2)cc1` the percent response vs DMSO was 82.1% (inactive).
With `COc1ccc(S(=O)(=O)NC(C)C(=O)NCc2ccncc2)cc1Cl` (stereo unspecified) the percent response vs DMSO was 99.9% (inactive).
For `CC(=O)c1c(C)c[nH]c1C`, the percent response vs DMSO was 101% (inactive).
In the case of `CN(CCCNC(=O)CN1C(=O)CC(C)(C)S(=O)(=O)c2ccccc21)C1CCCCC1`, the percent response vs DMSO is reported as 91.3% (inactive).
With `O=C(COc1ccccc1)Nc1cc2c3c(c1)CC(=O)N3CCC2` the percent response vs DMSO was 101% (inactive).
For `COc1ccc(CN2CC(C(=O)NCCc3ccc(Cl)cc3)CC2=O)cc1` (stereo unspecified), the percent response vs DMSO was 32.5% [may fluoresce violet] (active).
With `O=C(CCNC(=O)c1ccc(Br)cc1)NCCCc1ccccc1` the percent response vs DMSO was 101% (inactive).
With `CCOc1cc(N2CCOCC2)c(OCC)cc1NC(=O)COc1cccc2cccnc12` the percent response vs DMSO was 38.4% [may fluoresce violet] (active).
In the case of `CN(CCc1cnn(C)c1)Cc1cn(C)nc1-c1ccccc1F`, the percent response vs DMSO is reported as 96.2% (inactive).
With `Cc1noc(C)c1-c1ccc2ncnc(NC(C)c3ccco3)c2c1` (stereo unspecified) the percent response vs DMSO was 99.4% (inactive).
With `CCOc1ccc(S(=O)(=O)N2CCC(c3ccccc3)CC2)cc1C(=O)O` the percent response vs DMSO was 99.8% (inactive).
In the case of `O=C1C=CC(=O)N1c1ccc(N2CCCCC2)cc1`, the percent response vs DMSO is reported as 64.6% (inactive).
With `COc1cc(C2C3=C(CCCC3=O)OC3=C2C(=O)CCC3)ccc1OCC(=O)Nc1ccccc1` the percent response vs DMSO was 110% (inactive).
For `FC(F)(F)Oc1ccc(-c2cn3cccnc3n2)cc1`, the percent response vs DMSO was 30.4% [may fluoresce violet] (active).
For `Cc1cccc(NC(=S)NCc2ccc3[nH]c4c(c3c2)CCCC4)c1`, the percent response vs DMSO was 105% (inactive).
For `CCOC(=O)C1CCCN(C(=O)CSc2nnc3nc(C)cc(C)n23)C1` (stereo unspecified), the percent response vs DMSO was 93.7% (inactive).
For `Cc1cccc(C(=O)NC(=S)N(C)C2CCCCC2)c1`, the percent response vs DMSO was 96.9% (inactive).
With `CCCNC(=O)C(=O)Nc1cc2c3c(c1)CCC(=O)N3CCC2` the percent response vs DMSO was 100% (inactive).
With `Cc1cc(NC(=O)CSc2nccn2-c2ccc([N+](=O)[O-])cc2)no1` the percent response vs DMSO was 98.9% (inactive).
In the case of `COc1cc(NC(=O)c2ccc(-c3csc(C)n3)cc2)c(OC)cc1Cl`, the percent response vs DMSO is reported as 102% (inactive).
For `CCOC(=O)N1CCC(N(CCOC)C(=O)Nc2ccc(C)c(C)c2)CC1`, the percent response vs DMSO was 89.6% (inactive).
For `COc1ccccc1-n1nnnc1S(=O)(=O)Cc1ccc(Cl)cc1`, the percent response vs DMSO was 102% (inactive).
With `Cc1cccn2c(=O)c3cc(C#N)c(=O)n(CCCN4CCOCC4)c3nc12` the percent response vs DMSO was 37.1% [may fluoresce violet] (active).
In the case of `COc1ccc(CN2CC(C(=O)NCCN3CCN(c4ccccc4F)CC3)CC2=O)cc1` (stereo unspecified), the percent response vs DMSO is reported as 99.6% (inactive).
With `CC(=O)Nc1ccc(NC(=O)COC(=O)C2CCC(C(C)(C)C)CC2)cc1` (stereo unspecified) the percent response vs DMSO was 103% (inactive).
With `Cc1ccc(N2CCN(S(=O)(=O)c3ccc(F)cc3)CC2)c(C)c1` the percent response vs DMSO was 94.2% (inactive).
With `O=C(NNS(=O)(=O)Cc1ccccc1)c1ccc([N+](=O)[O-])cc1` the percent response vs DMSO was 44.4% [may fluoresce violet] (active).
For `CNC[C@H](CC1CCCCC1)NC[C@H](NCCC1CCCC1)[C@H](C)O`, the percent response vs DMSO was 93.9% (inactive).
For `CCCOc1ccc(/C=N/NC(=O)C2CC2)c(OCCC)c1`, the percent response vs DMSO was 101% (inactive).
For `Cc1oc(-c2ccccc2F)nc1CS(=O)CC(=O)NCCN1CCCCC1C` (stereo unspecified), the percent response vs DMSO was 100% (inactive).
In the case of `O=C(Cc1c(F)cccc1Cl)Nc1ccc(-n2cnnn2)cc1`, the percent response vs DMSO is reported as 94.7% (inactive).
With `O=C1CSC(=S)N1c1ccc(Cl)c(Cl)c1` the percent response vs DMSO was 109% (inactive).
In the case of `Cc1cccn2c(=O)c3cc(C(=O)NCC4CCCO4)c(=N)n(Cc4ccc(F)cc4)c3nc12` (stereo unspecified), the percent response vs DMSO is reported as 97.2% (inactive).
For `Cn1ccsc1=NC(=O)c1cc(S(=O)(=O)N2CCOCC2)ccc1Cl`, the percent response vs DMSO was 101% (inactive).
With `O=C(CCC(=O)c1ccccc1)NCc1cccc(C(F)(F)F)c1` the percent response vs DMSO was 98.9% (inactive).
With `COc1cc(OC)c(C(=O)OCC(=O)N2CC(=O)Nc3ccccc32)cc1OC` the percent response vs DMSO was 93.3% (inactive).
For `O=C1CSC(c2cccc(F)c2)N1c1ccc(O)cc1` (stereo unspecified), the percent response vs DMSO was 95.8% (inactive).
With `COc1cccc(NC(=O)CSc2nnc(Cc3ccc(OC)c(OC)c3)o2)c1` the percent response vs DMSO was 97.7% (inactive).
In the case of `CN(CC(=O)Nc1ccccc1Cl)C(=O)c1ccccc1SCC(=O)N1CCCC1`, the percent response vs DMSO is reported as 94.7% (inactive).
With `O=C(Cc1ccccc1)NNS(=O)(=O)c1ccc([N+](=O)[O-])cc1` the percent response vs DMSO was 97.4% (inactive).
For `O=C(CS(=O)(=O)c1ccc(C(F)(F)F)cn1)NNC(=O)c1ccccc1`, the percent response vs DMSO was 99.4% (inactive).
In the case of `CCCc1ccc(-c2c(C)sc(NC(=O)c3ccnn3C)c2C#N)cc1`, the percent response vs DMSO is reported as 98% (inactive).
With `COc1ccc(CN2CC(C(=O)NC3CCCCC3)CC2=O)cc1` (stereo unspecified) the percent response vs DMSO was 99.4% (inactive).
With `COc1ccc(NC(=O)c2cccc(Cl)c2)c[n+]1[O-]` the percent response vs DMSO was 106% (inactive).
With `CCOc1ccccc1N1C(=O)CC(Sc2nccc(C)n2)C1=O` (stereo unspecified) the percent response vs DMSO was 101% (inactive).
With `Nc1nc(SCc2cccc(Br)c2)n[nH]1` the percent response vs DMSO was 99.2% (inactive).
For `CCOC(=O)c1c(CN(C)C)n(-c2ccccc2)c2cc(Br)c(O)cc12`, the percent response vs DMSO was 98% (inactive).
With `CC(C)(C)C(=O)Nc1ccc(-c2cn3cccnc3n2)cc1` the percent response vs DMSO was 105% (inactive).
